The list is not random: actives were taken first. Their share in the collection is about 7.5%.
NPC1 prom act: NPC1 promoter activation; Huh7 NPC1 promoter luciferase reporter, 24 h; Potency, µM (highest dose often 9.22 µM), usual class: activators; 320,000 tested, 2.4% active; AID 485313; note: nearly all actives have a fitted effect of over 60% in size
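Readout is luciferase luminescence, reflecting NPC1 promoter activation in stably transfected Huh7 cells after 24 h compound exposure at 37 °C in reduced-serum medium with 10% FBS.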
FLuc modulator: counter-screen for miR-21 project: firefly luciferase inhibitors or activators | P08659 | purified FLuc, Km substrates, luminescence inhibition | Potency, µM (titrated, usually from 57.5 µM), usual class: inhibitors | 360,000 tested, 6.9% active | AID 588342; note: nearly all actives have a fitted effect of over 55% in size
Target sequence (P08659 whole entry, looked up): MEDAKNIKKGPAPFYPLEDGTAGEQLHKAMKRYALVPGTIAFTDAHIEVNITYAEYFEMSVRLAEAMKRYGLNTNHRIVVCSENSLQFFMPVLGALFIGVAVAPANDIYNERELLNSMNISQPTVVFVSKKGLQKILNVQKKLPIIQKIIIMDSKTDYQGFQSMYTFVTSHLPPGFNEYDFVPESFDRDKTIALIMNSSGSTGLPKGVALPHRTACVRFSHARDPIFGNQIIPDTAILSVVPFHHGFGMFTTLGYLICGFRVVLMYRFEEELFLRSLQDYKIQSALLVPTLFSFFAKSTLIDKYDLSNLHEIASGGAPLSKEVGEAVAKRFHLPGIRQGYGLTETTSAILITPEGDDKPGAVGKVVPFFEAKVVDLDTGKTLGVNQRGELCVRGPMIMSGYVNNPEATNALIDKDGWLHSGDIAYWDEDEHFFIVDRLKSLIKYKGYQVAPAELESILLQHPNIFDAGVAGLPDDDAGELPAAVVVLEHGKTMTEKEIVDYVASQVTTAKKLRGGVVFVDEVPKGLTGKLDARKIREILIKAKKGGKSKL
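Purified P. pyralis luciferase, 10 nM final, with Km-level 10 uM D-luciferin and 10 uM ATP in 50 mM Tris acetate pH 7.5, 10 mM Mg acetate, 0.01% Tween-20, 0.05% BSA; 6-point qHTS titration about 60 µM downward; luminescence read.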
Rab9 prom act: Rab9 promoter activation; Huh7 Rab9 promoter-luciferase reporter, luminescence, 24 h; Potency, µM (series often up to 9.22 µM), most hits filed as activators; 320,000 tested, 2.8% active; note: nearly all actives have a fitted effect of over 60% in size
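Quantitative HTS format; Huh7 Rab9-luciferase reporter cells (1500/well) receive compound 2 h post-plating, incubate 24 h at 37 °C, then get luciferase reagent for 10 min before luminescence reading.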
SMN2 splice enh: increases expression of the SMN2 splice variant | HEK293 SMN2-luciferase splicing reporter, luminescence, 30-36 h | Potency, µM (top dose mostly 46.1 µM), actives largely listed as activators | 210,000 tested, 2.8% active | AID 1458; note: nearly all actives have a fitted effect of over 55% in size
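HEK293 cells carry an SMN2 minigene-luciferase reporter in which exon 7 inclusion puts luciferase in frame. Cells were seeded at 2000 cells/well, attached for 10-12 hours, then exposed to compounds for 30-36 hours at 37C before ONE-Glo luminescence.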
KinaseGlo FLuc: Kinase-Glo luciferase inhibition (counter-screen) | Potency, µM (doses to about 38.3 µM), usual class: inhibitors | Kinase-Glo luciferase, ATP luminescence, 8 min | Q27757 | 200,000 tested, 0.28% active; note: nearly all actives have a fitted effect of over 60% in size
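Compound is pinned into ATP-containing buffer (10 uM ATP, imidazole pH 7.2, 7 mM MgCl2). Kinase-Glo luciferase reagent is then added. Light output is recorded following an 8-min room-temperature incubation.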
ELG1 genotox: genotoxicity induction in ELG1-luciferase HEK293T cells; HEK293T ELG1-luciferase reporter, luminescence, 16 h; Potency, µM (doses to about 46 µM), most hits filed as activators; 330,000 tested, 1.3% active; AID 504466; note: nearly all actives have a fitted effect of over 60% in size
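Reporter readout depends on ELG1 protein level, which increases with genetic stress. After 16 hr compound exposure at 37 °C, luciferase activity was quantified using ONE-Glo.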
Numbers stand for hits; n = inactive; u = inconclusive; x = not tested or not shown; [ ] = dose if it differs, or a comment. Calls come from the whole dose curve; as a rule, active = well fitted curve in the direction sought with a large enough effect; inconclusive = small, poorly fitted or top-dose-only effect, or another doubt; inactive = no such curve, though single readings can be large; an effect the other way counts as inactive or inconclusive.

SMILES	NPC1 prom act	FLuc modulator	Rab9 prom act	SMN2 splice enh	KinaseGlo FLuc	ELG1 genotox
O=C(COc1cccc(C(F)(F)F)c1)N1CCN(c2ccc(O)cc2)CC1	n	n	n	n	n	n
CCN1CCN(C(=O)CN2C(=O)c3ccccc3S2(=O)=O)CC1	u	u	2.51µM	x	x	u
CCc1ccc(OCC(=O)Nc2ccc(S(=O)(=O)Nc3onc(C)c3C)cc2)cc1	x	12µM	x	n	x	x
CN(C)c1ccc(C(=O)Nc2ccc(CN3CCS(=O)(=O)CC3)cc2)cc1	n	13.5µM	n	x	x	n
COc1cccc(CN2CCCN(Cc3ccc(F)cc3)S2(=O)=O)c1	x	n	x	x	x	x
Cn1cccc1C(=O)Nc1nc(-c2ccccn2)cs1	2µM	8.49µM	1.78µM	n	11.2µM	n
NC(=O)c1sc2nc3c(c(-c4ccc(Cl)cc4)c2c1N)CCCC3	n	n	n	n	n	n
Cc1cc(N/N=C/c2cccc(Cl)c2)nc(NCc2ccccc2)n1	n	u	n	n	n	n
COc1cccc(/C=C/C(=O)c2ccc(C)c([N+](=O)[O-])c2)c1	n	u	n	n	n	n
Cc1nnc(Nc2ccc3c(c2)OCO3)c2ccccc12	u	15.1µM	u	n	n	u
Cc1ccc(C(=O)N(c2ccc(C)cc2)S(=O)(=O)c2ccc(Cl)cc2)cc1	x	n	x	n	x	x
Cc1cccc(NC(=S)NNC(=O)c2csc(C(C)C)c2)c1	2.51µM	5.36µM	1.78µM	11.2µM	n	n
Cc1ccc(NC(=O)Cn2nnc3ccccc32)cc1	u	17µM	3.5µM	x	n	u
O=C(Cn1ncc2c(Cl)cccc21)NCc1cccc(F)c1	x	n	x	x	x	x
CC(c1ccccn1)N(C)C(=O)c1ccc2nc(Cc3ccccc3F)oc2c1 (stereo not drawn)	u	6.7µM	2.8µM	x	x	13µM
O=C(NCC(c1cccs1)S(=O)(=O)c1cccs1)c1ccccc1F (stereo not drawn)	x	n	x	x	x	x
CCOc1ccc(NC(=O)c2ccco2)cc1	0.708µM	4.78µM	0.631µM	10µM	n	u
CCN1/C(=C/C(=O)c2ccco2)Sc2ccccc21	n	23.9µM	u	n	n	n
C=CCn1c(N)c(C(=O)NCCC2=CCCCC2)sc1=S	n	u	n	12.6µM	n	u
Cc1ccc(C(=O)Nc2ccc3c(c2)CCC3)o1	3.16µM	4.26µM	2.82µM	4.47µM	12.6µM	3.26µM
Cc1cccc(CNc2ccnc(-c3ccoc3)n2)c1	x	x	x	n	n	x
C/C(=N\NC(=O)c1ccn(C)n1)c1ccco1	u	16.9µM	2.51µM	x	x	16.4µM
CCOc1ccc(-c2nnc(N)o2)cc1	n	u	n	n	n	n
COc1ccc2nc(NC(=O)CSc3nnc(C)s3)sc2c1	2.5µM	u	u	n	n	21µM
COc1cccc2cc(-c3nc(-c4ccccc4F)no3)c(=O)oc12	x	0.17µM	x	x	x	x
SMILES	NPC1 prom act	FLuc modulator	Rab9 prom act	SMN2 splice enh	KinaseGlo FLuc	ELG1 genotox
Cc1ccc(-c2nn(-c3ccccc3)cc2C=O)o1	n	3µM	u	10µM	n	u
COc1ccccc1NC(=O)CSc1ccc(-c2ccc(-n3cccn3)cc2)nn1	n	1.51µM	n	x	x	n
CC(C)CNS(=O)(=O)c1ccc(Br)cc1N1CCC[C@@H]1CO	x	x	x	x	x	n
CNCc1ccccc1OCc1ccc(F)cc1	n	n	n	n	n	n
CCCCCC(=O)OCCc1c(C)nc2nc[nH]n2c1=O	n	n	n	n	n	n
Cc1ccc(CN(Cc2ccco2)C(=O)c2ccccc2Cl)o1	x	n	x	n	x	x
Cc1cc(C)cc(NC(=O)Cn2c3ncccc3c(=O)n2-c2ccc(C)c(C)c2)c1	x	n	x	x	x	x
COc1cc(-c2[nH]ncc2CN2CCSCC2)cc(OC)c1OC	n	n	n	x	x	18µM
CN(C)CCN(c1ccccn1)c1ccccn1	x	x	x	n[9.22 µM]	n[7.66 µM]	x
COC(=O)C1CCN(Cc2cn(Cc3ccccc3)nc2-c2cc3ccccc3o2)CC1	n	n	n	x	n	n
COc1ccc(/C=C/c2nc(C#N)c(N3CCC(C(N)=O)CC3)o2)cc1OC	x	n	x	u	x	x
COc1ccc(OC)c(NC(=O)c2cc3c(=O)n4cccc(C)c4nc3n2C)c1	x	n	x	x	x	x
CCOc1ccc(N(CC(=O)Nc2ccc(C)c(C)c2)S(C)(=O)=O)cc1	2.82µM	10.7µM	u	x	x	u
COc1ccc(C2=NCC(CSc3nnc(-c4ccc5c(c4)OCO5)o3)S2)cc1 (stereo not drawn)	n	9.5µM	u	n	n	n
O=c1c2c3c(sc2nc2sc(C4CC4)nn12)CCCC3	2.5µM	3µM	4µM	7.9µM	n	5.8µM
COC(OC)c1ccnc(-c2ccc(OC(C)=O)cc2)n1	n	u	n	u	n	n
NC(=O)Cn1cnc2nc3n(c2c1=O)CCC3	n	n	n[1.84 µM]	n	n	n
CCC(C)(O)c1[nH]c2ccc(C(=O)OC)cc2c1C (stereo not drawn)	n	21.3µM	n	x	x	n
O=[N+]([O-])c1ccccc1CSc1nc2ccccc2o1	u	19µM	u	20µM	n	u
CC(=O)c1cccc(NC(=O)c2sc(-n3nc(C)c(Cc4ccc5c(c4)OCO5)c3C)nc2C)c1	x	n	x	x	x	x
CCCCOc1ccc(C(=O)N(Cc2ccc(N(C)C)cc2)Cc2ccco2)cc1	x	n	x	n	x	x
CCN(CC)c1ccc(-c2nnc(SCC(=O)N(CCOC)c3c(N)n(CC(C)C)c(=O)[nH]c3=O)o2)cc1	n	6.7µM	n	x	x	n
CCOc1ccc(OCc2ccc(C(=O)NC(C)(C)C)o2)cc1	n	n	n	x	x	n
O=C(Nc1ccc2c(c1)OCCO2)c1ccc(Cl)c(S(=O)(=O)N2CCOCC2)c1	n	u	n	n	n	n
O=C(NCCc1ccc(Cl)cc1)c1ccc(Br)s1	3.98µM	u	4.47µM	x	x	u
SMILES	NPC1 prom act	FLuc modulator	Rab9 prom act	SMN2 splice enh	KinaseGlo FLuc	ELG1 genotox
COC(=O)N/N=C\c1c(C)nn(-c2ccccc2)c1Cl	u	15.1µM	u	u	n	u
Cc1onc(-c2ccccc2Cl)c1C(=O)Nc1nnc(C(C)C)s1	n	n	n	n	n	n
CC(=O)NCCc1nc2cc(NC(=O)c3ccc(Cl)cc3)ccc2n1C	0.71µM	8.5µM	1.1µM	x	x	5.8µM
CC(C)(C)C(=O)Nc1c(C(=O)N2CCN(c3ccc(F)cc3)CC2)oc2ccccc12	x	n	x	x	x	x
O=c1cc2c(=O)oc3cc(O)c(O)oc3c2c(O)c1O	n	n	n	x	x	n
CN(C)c1ccc(N=Cc2nc(-c3ccccc3)oc2O)cc1	u	u	n	n	n	n
COCCNC(=O)c1ccc2c(Cl)c3c(nc2c1)CCC3	u	8.49µM	3.55µM	x	x	u
CCC(=O)NCCc1nc2cc(NC(=O)c3ccc(OC)cc3)ccc2n1C	u	17µM	u	13µM	n	8.9µM
COc1ccc(NC(=O)C2=Cc3ccccc3OC2)cc1	0.4µM	1.5µM	0.56µM	7.9µM	n	0.52µM

High-throughput results from PubChem BioAssay.
